T cruzi growth-1: inhibitors of T. cruzi proliferation; T. cruzi beta-gal in NIH3T3, GalScreen luminescence, 90 h; inhibition, % at 8.34 µM; hit rate 5.9% among 77,000; AID 624255;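 active = mean inhibition above about 93%, with at least 55% of replicates each passing it, limit read from the data, passing the limit was not always enough; inconclusive = only one of those two conditions holds; inactive = neither condition holds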
C diff growth: inhibitors of Clostridium difficile growth; growth activity, negative = inhibition, % at 16 µg/mL (by protocol); AID 1259249; hit rate 0.25% among 86,000; Clostridium difficile clinical isolate growth, OD600, 24 h; active compounds read low;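 active = mean growth activity at or below -80% and every replicate also at or below -80%; inconclusive = mean at or below -80% but some replicate above -80%; inactive = mean growth activity above -80%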;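 note: 0% = DMSO wells and -100% = levofloxacin 16 µg/mL wells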
Pf Dd2 inh: blocks growth of Plasmodium falciparum Dd2 parasites; P. falciparum Dd2 growth, SYBR Green, 72 h; active compounds read low; activity change, % at 10 µM; hit rate 2.3% among 94,000; AID 1159554; in the data active = activity change below about -80%; inconclusive = no clear call, values can overlap the other calls
T cruzi growth-2: inhibitors of T. cruzi proliferation; shares compounds with T cruzi growth-1; T. cruzi beta-gal in NIH3T3, GalScreen luminescence, 90 h; inhibition, % at 8.35 µM; hit rate 72% among 5,600; AID 651739;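 active = mean replicate inhibition above about 95% and at least 55% of replicates individually reaching it, limit read from the data; inconclusive = only one of the two criteria is met; inactive = neither criterion is met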
T cruzi growth-3: inhibitors of T. cruzi proliferation. T. cruzi beta-gal in NIH3T3, GalScreen luminescence, 90 h. AID 651740. shares compounds with T cruzi growth-1. hit rate 21% among 5,600. inhibition, % at 2.09 µM;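 active = mean inhibition above about 95%, with at least 55% of replicates also reaching it, limit read from the data; inconclusive = meets just one of the two conditions; inactive = meets neither condition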;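 note: plate controls were neutral control median for no effect and positive control median for full effect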
3T3 cytotox: cytotoxicity in mouse NIH/3T3 fibroblasts; hit rate 14% among 5,600; NIH/3T3 viability, CellTiter-Glo ATP luminescence, 90 h; AID 651742; shares compounds with T cruzi growth-1; cytotoxicity (signal decrease), % at 8.35 µM;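 active = mean signal decrease across replicates above about 35% based on untreated-well scatter, with enough replicates individually passing, limit read from the data; inconclusive = no rule stated though some were filed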;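 note: 0% = median of neutral control wells and 100% = median of positive control wells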
3T3 cytotox 2: cytotoxicity in mouse NIH/3T3 fibroblasts | NIH/3T3 viability, CellTiter-Glo ATP luminescence, 90 h | hit rate 56% among 5,600 | AID 651744 | shares compounds with T cruzi growth-1 | inhibition, % at 24.9 µM;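 active = mean loss of cell viability signal at or above a set limit, and enough replicates individually reaching it; inconclusive = meets only the mean limit or only the replicate share; inactive = meets neither condition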;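 note: 0% = median of neutral control wells and 100% = median of positive control wells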
* hit, by the source's call. Hits are enriched below; roughly 6.7% of the tested compounds scored in any of these assays.

For CO[C@@H]1CN(C)C(=O)c2cc(NC(C)=O)ccc2OC[C@H](C)N(C(=O)c2ccccn2)C[C@H]1C the results were T cruzi growth-1 -20.8, C diff growth -2.3 and Pf Dd2 inh 19.5.
For CO[C@@H]1CN(C)C(=O)c2cc(NC(=O)CC(F)(F)F)ccc2OC[C@H](C)N(C(=O)C2CCOCC2)C[C@@H]1C the results were C diff growth -3.7 and Pf Dd2 inh -10.6.
CN(C)C(=O)c1ccc(-c2ccc3c(c2)[C@H]2[C@H](CCN2C(=O)Cc2ccccn2)[C@@H](CO)N3C)cc1 was read as T cruzi growth-1 inconclusive, C diff growth -6.4, Pf Dd2 inh -37.7, T cruzi growth-2 106.1*, T cruzi growth-3 46.5, 3T3 cytotox -4.6 and 3T3 cytotox 2 -8.0.
Screening OC[C@@H]1CC[C@@H]2O[C@H](CCc3ccc(C#CCc4ccccc4)cc3)[C@@H](n3cc(-c4ccccc4)nn3)C[C@@H]2O1 returned C diff growth 28.3 and Pf Dd2 inh -58.6.
Screening CO[C@H]1CN(C)C(=O)c2ccc(NC(C)=O)cc2OC[C@H](C)N(C(=O)c2ccccn2)C[C@H]1C returned T cruzi growth-1 10.0 and Pf Dd2 inh -1.5.
Screening C[C@@H]1CCCCO[C@@H](CN(C)Cc2ccccc2)[C@@H](C)CN([C@@H](C)CO)C(=O)c2cc(NS(=O)(=O)c3ccccc3)ccc2O1 returned T cruzi growth-1 -5.5 and Pf Dd2 inh -28.3.
`O=S(=O)(c1cccs1)N1CCCCN2[C@H](CO)[C@@H](c3ccc(Br)cc3)[C@H]2C1` gave T cruzi growth-1 92.2, C diff growth -0.5 and Pf Dd2 inh -10.6.
Screening C[C@@H]1CN([C@@H](C)CO)C(=O)c2cc(NS(=O)(=O)c3ccc(Cl)cc3)ccc2O[C@@H](C)CCCCO[C@H]1CN(C)C(=O)Nc1cccc2ccccc12 returned T cruzi growth-1 96.4*, C diff growth -9.0, Pf Dd2 inh -76.7, T cruzi growth-2 107.3*, T cruzi growth-3 101.8*, 3T3 cytotox -13.0 and 3T3 cytotox 2 12.6.
`C[C@H](CO)N1C[C@H](C)[C@@H](CN(C)Cc2ccc3c(c2)OCO3)OCCCC[C@H](C)Oc2ccc(NC(=O)Nc3ccc4c(c3)OCO4)cc2C1=O` gave T cruzi growth-1 90.8 and Pf Dd2 inh -24.4.
CNC(=O)C[C@@H]1CC[C@H]2[C@H](COc3ccc(NC(=O)c4cc(C)on4)cc3C(=O)N2C)O1 was read as T cruzi growth-1 28.6, C diff growth -3.3 and Pf Dd2 inh 15.7.
Cc1ccccc1-c1ccc(C2[C@@H]3CN(Cc4cncnc4)C[C@H]2N3)cc1 (stereo partly drawn) was read as C diff growth -7.4 and Pf Dd2 inh -10.4.
O=C(C[C@H]1CC[C@@H](NC(=O)Nc2ccc3c(c2)OCO3)[C@@H](CO)O1)NCc1ccc(Cl)cc1 was read as T cruzi growth-1 -16.5, C diff growth 1.7 and Pf Dd2 inh -12.9.
`O=C(C[C@H]1C[C@H]2c3cc(NC(=O)C4CCOCC4)ccc3O[C@H]2[C@H](CO)O1)NCC1CC1` gave T cruzi growth-1 -20.9, C diff growth -3.9 and Pf Dd2 inh 27.1.
C[C@@H]1CN([C@H](C)CO)C(=O)Cc2cc(NS(=O)(=O)c3ccc(Cl)cc3)ccc2O[C@H]1CN(C)CC1CCCCC1 was read as T cruzi growth-1 106.3*, C diff growth 54.7, Pf Dd2 inh 3.3, T cruzi growth-2 95.9*, T cruzi growth-3 inconclusive, 3T3 cytotox 27.0 and 3T3 cytotox 2 106.3*.
For O=C(C[C@H]1C=C[C@H](NS(=O)(=O)c2ccccc2)[C@@H](CO)O1)N1CCC(Cc2ccccc2)CC1 the results were C diff growth -4.6 and Pf Dd2 inh -2.0.
Screening CC(C)NC(=O)N(C)C[C@H]1Oc2ccc(NS(=O)(=O)c3ccc(F)cc3)cc2CC(=O)N([C@H](C)CO)C[C@@H]1C returned T cruzi growth-1 103.3*, C diff growth 4.7, Pf Dd2 inh 14.1, T cruzi growth-2 15.8, T cruzi growth-3 49.5, 3T3 cytotox 1.5 and 3T3 cytotox 2 5.8.
CNC(=O)C[C@@H]1CC[C@H]2[C@H](COc3ccc(NC(=O)c4ccc(OC)cc4)cc3C(=O)N2C)O1 was read as T cruzi growth-1 6.4, C diff growth 0.9 and Pf Dd2 inh 4.2.
For CN(C)C(=O)c1cccc(-c2ccc3c(c2)[C@@H]2[C@@H](CCN2C(=O)Cc2ccccn2)[C@@H](CO)N3C)c1 the results were T cruzi growth-1 26.8, C diff growth 6.2 and Pf Dd2 inh -20.4.
Screening CC(C)CC#Cc1ccc2c(c1)O[C@@H](CN(C)S(=O)(=O)c1ccc(F)cc1)[C@H](C)CN([C@H](C)CO)S2(=O)=O returned C diff growth 4.5 and Pf Dd2 inh -66.7.
For N#Cc1ccc(-c2ccc([C@@H]3[C@@H](CO)N4CCCCN(S(=O)(=O)c5ccccc5)C[C@H]34)cc2)cc1 the results were T cruzi growth-1 36.9, C diff growth 9.2 and Pf Dd2 inh 8.8.
Screening CC(=O)N(C)C[C@@H]1Oc2cc(C3=CCCCC3)ccc2S(=O)(=O)N([C@H](C)CO)C[C@H]1C returned T cruzi growth-1 3.3 and Pf Dd2 inh -3.8.
Screening O=C(C[C@@H]1CC[C@@H](NC(=O)Nc2cc(F)ccc2F)[C@@H](CO)O1)Nc1ccccc1 returned C diff growth -3.1.
For CCC(=O)N1CCCCN2[C@@H](CO)[C@H](c3ccc(C#Cc4ccccc4F)cc3)[C@@H]2C1 the results were T cruzi growth-1 123.8*, C diff growth -8.8, Pf Dd2 inh -29.0, T cruzi growth-2 108.6*, T cruzi growth-3 90.7, 3T3 cytotox 45.2* and 3T3 cytotox 2 103.5*.
For CN1c2ccc(-c3cccc(C#N)c3)cc2[C@@H]2[C@@H](CCN2S(=O)(=O)c2ccccc2)[C@@H]1CO the results were T cruzi growth-1 116.0*, C diff growth 9.0, Pf Dd2 inh -3.7, T cruzi growth-2 98.7*, T cruzi growth-3 85.1, 3T3 cytotox 50.9* and 3T3 cytotox 2 13.9.
Screening Cc1ccc(S(=O)(=O)Nc2ccc3c(c2)C(=O)N([C@@H](C)CO)C[C@@H](C)[C@H](CN(C)Cc2ccc(-c4ccccc4)cc2)O3)cc1 returned T cruzi growth-1 89.5, C diff growth 28.4 and Pf Dd2 inh -3.4.
For C[C@@H]1CCCCO[C@H](CN(C)C(=O)c2ccncc2)[C@H](C)CN([C@H](C)CO)C(=O)c2cc(NC(=O)c3ccccc3)ccc2O1 the results were T cruzi growth-1 97.1*, C diff growth -0.7, Pf Dd2 inh -7.3, T cruzi growth-2 23.5, T cruzi growth-3 -16.6, 3T3 cytotox 12.0 and 3T3 cytotox 2 10.7.
